High-throughput results deposited in PubChem BioAssay by National Center for Advancing Translational Sciences (NCATS).
ELG1 repair inh = qHTS screen for small molecules that inhibit ELG1-dependent DNA repair in human embryonic kidney (HEK293T) cells expressing luciferase-tagged ELG1 | 330,000 compounds, 2.3% hits | Potency, µM (highest dose often 46.1 µM), without a hit: at the highest dose activity change, negative = inhibition, hits mostly inhibitors | AID 504467, 2011 | HEK293T ELG1-luciferase reporter, luminescence, 16 h; DNA damage induced by 5-fluorouridine; further: potency means the concentration at half of the fitted maximal effect; nearly all actives have a fitted effect of over 55% in size
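In this reporter screen, reduction of luminescence relative to DMSO vehicle indicated activity. Compounds and 5-fluorouridine were added together to 2,000 cells per well, incubated for 16 hr at 37 °C, then developed with ONE-Glo.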
HT1080-NT tox = qHTS for induction of synthetic lethality in tumor cells producing 2HG: qHTS for the HT-1080-NT fibrosarcoma cell line. HT-1080-NT fibrosarcoma viability, CellTiter-Glo ATP luminescence, 48 h. Potency, µM (top dose mostly 46.1 µM), for the others: top-dose activity, negative = less viability, usual class: cytotoxic. 360,000 compounds, 1.6% hits. AID 686970, 2013;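 further: NT is the 2HG producing partner of a matched IDH1 knockdown line; potency means the concentration at half of the fitted maximal effect; 0% = DMSO-treated cells and -100% = media-only wells without cells; nearly all actives have a fitted effect of over 55% in size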
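Fibrosarcoma NT cells, 750 per well in 5% FBS RPMI, were exposed to compound for 48 hours. Viability: CellTiter-Glo luminescence.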
DT40 TDP1 CPT = qHTS for Inhibitors of human tyrosyl-DNA phosphodiesterase 1 (TDP1): qHTS in cells in presence of CPT | chicken DT40 Tdp1-/-;hTDP1 cells + 20 nM CPT, ATP luminescence, 48 h | Potency, µM (titrated, usually from 46.2 µM), for inactives: at the top dose activity change, negative = growth inhibition, usual class: inhibitors | 420,000 compounds, 12% hits | AID 686979, 2013; further: potency means the concentration at half of the fitted maximal effect; nearly all actives have a fitted effect of over 55% in size
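Chicken DT40 Tdp1-/- cells complemented with human TDP1, 400 cells/well, exposed to compounds plus 20 nM camptothecin for at least 48 h at 37 C; viability read as ATP content by CellTiter-Glo luminescence.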
HT1080 IDH1KD tx = qHTS for induction of synthetic lethality in tumor cells producing 2HG: qHTS for the HT-1080-IDH1KD cell line; HT-1080 IDH1 knockdown viability, ATP luminescence, 48 h; Potency, µM (highest dose often 46.1 µM), for the others: at the highest dose activity, negative = toxicity, usual class: cytotoxic; 360,000 compounds, 2% hits; AID 686971, 2013;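 further: potency means the concentration at half of the fitted maximal effect; 0% = DMSO wells and -100% = cell-free medium wells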
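IDH1KD HT-1080 cells, 750/well, RPMI + 5% FBS; compound pinned after 2 h settling; 48 h, 37 °C; CellTiter-Glo luminescence; % activity normalised to DMSO and no-cell wells; curves fitted, classed by r2 and efficacy.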
DT40 TDP1 no CPT = qHTS for Inhibitors of human tyrosyl-DNA phosphodiesterase 1 (TDP1): qHTS in cells in absence of CPT; Potency, µM (highest dose often 46.2 µM), for the others: at the highest dose activity change, negative = growth inhibition, most hits filed as inhibitors; 420,000 compounds, 15% hits; DT40 Tdp1-/- hTDP1 cells, no CPT, ATP luminescence, 48 h; further: potency means the concentration at half of the fitted maximal effect; nearly all actives have a fitted effect of over 55% in size
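Growth kinetics read by CellTiter-Glo luminescence after ≥48 hr at 37 °C. Cells: DT40 Tdp1-/- stably carrying human TDP1, 400 per well, compound exposure in the absence of CPT (DMSO vehicle).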
IL-1B inflam inh = qHTS for Inhibitors of Inflammasome Signaling: IL-1-beta AlphaLISA Primary Screen; THP-1 LPS/ATP IL-1B secretion, AlphaLISA, 16 h; active compounds read low; activity change, % at 57.5 µM; 360,000 compounds, 4.7% hits; in the data active means activity change below about -50%; inconclusive means mostly about -30% to -49%
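Secreted IL-1B measured by AlphaLISA bead assay after 16 h compound exposure of THP-1 cells; compounds (final up to 57.5 uM) added 1 h before LPS (250 ng/mL) and ATP (1.25 mM) stimulation; lower signal means less secretion.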
* marks the source's active call; other numbers are inactive results; ? = inconclusive; . = no result given. The list is not random: actives were taken first. Their share in the collection is about 19%. Unless noted, the call rests on the fitted dose curve; in most records, active means well fitted curve in the direction sought with a large enough effect; inconclusive means small, poorly fitted or top-dose-only effect, or another doubt; inactive means no such curve, though single readings can be large; an effect the other way counts as inactive or inconclusive. Unless noted, on the % scale 0 is the no-effect control and ±100 the full control effect.

SMILES	ELG1 repair inh	HT1080-NT tox	DT40 TDP1 CPT	HT1080 IDH1KD tx	DT40 TDP1 no CPT	IL-1B inflam inh
Cc1nnsc1C(=O)Oc1ccc(C(C)C)cc1	.	.	27.5%	.	7.7%	.
Cc1ccc(NC(=O)C2CCCN(C(=O)c3ccc(Cl)cc3)C2)cc1C (stereo unspecified)	1.9%	-27.2%	4.11µM*	?	2.91µM*	-71.3*
CC(=O)O[C@@H]1C(=O)O[C@@H]2[C@H]1OC(=O)[C@@H]2OC(C)=O	.	.	20.7%	.	-1.7%	.
Fc1ccc2[nH]c3c(NCc4ccccc4)ncnc3c2c1	?	?	5.17µM*	?	5.17µM*	-85.6*
COc1ccc(CCn2c(=N)c(C(=O)NC3CCCCC3)cc3c(=O)n4ccccc4nc32)cc1	-6.9%	-0.5%	6.51µM*	6.0%	4.11µM*	-12.7
Cc1ccccc1-c1cc2nc(Oc3ccc4c(c3)OCO4)n(C)c(=O)c2s1	.	5.5%	11.6µM*	0.0%	?	?
Cc1ccc2[nH]c3c(NCCN4CCOCC4)ncnc3c2c1	?	-7.8%	?	-16.0%	?	-5.2
COc1cc2c(cc1[N+](=O)[O-])-c1ccccc1C2	.	6.3%	-15.1%	5.0%	-12.8%	-12.4
COc1ccc(-n2cc(-c3ccccc3)c3c(NCCc4ccc(OC)c(OC)c4)ncnc32)cc1	.	.	23.1µM*	.	20.6µM*	.
C[C@@H]1CN([C@@H](C)CO)C(=O)CCCn2nncc2CO[C@H]1CN(C)Cc1cccc2c1OCCCO2	.	-1.5%	0.7%	-1.1%	0.1%	14.7
O=c1[nH]c2ccccc2cc1-c1nnn(-c2ccccc2)n1	.	16.8%	16.4µM*	9.1%	?	20.8
CCOC(=O)[C@]12CCC=C1N(Cc1ccc(Cl)cc1Cl)C(=O)[C@H](CC(=O)NCCCOC)C2	.	-1.7%	?	1.2%	16.4µM*	-16.5
COc1ccc(CSc2nc3ccncc3n2Cc2nc(-c3ccc(OC)c(OC)c3)oc2C)cc1	.	.	25.9µM*	.	?	.
COc1ccc(S(=O)(=O)Nc2cccc3c2O[C@H](CN(C)S(=O)(=O)c2ccc(F)cc2)[C@H](C)CN([C@H](C)CO)C3=O)cc1	6.4%	?	?	6.0%	?	-2.0
O=C(Nc1cccc(F)c1)NC1(C(=O)NCC2CCCO2)CCCCC1 (stereo unspecified)	13.7%	4.2%	21.5%	1.0%	-0.3%	-4.3
